Screening data deposited in PubChem by Broad Institute.
SIRT5 inh: inhibitors of human sirtuin-5 desuccinylase; inhibition, % at 15 µM; 1.1% of 330,000 active; Purified SirT5, succinyl-peptide AMC, trypsin-coupled fluorescence; Q9NXA8; in the data active = inhibition above about 15%
Target sequence (Q9NXA8 whole entry, looked up): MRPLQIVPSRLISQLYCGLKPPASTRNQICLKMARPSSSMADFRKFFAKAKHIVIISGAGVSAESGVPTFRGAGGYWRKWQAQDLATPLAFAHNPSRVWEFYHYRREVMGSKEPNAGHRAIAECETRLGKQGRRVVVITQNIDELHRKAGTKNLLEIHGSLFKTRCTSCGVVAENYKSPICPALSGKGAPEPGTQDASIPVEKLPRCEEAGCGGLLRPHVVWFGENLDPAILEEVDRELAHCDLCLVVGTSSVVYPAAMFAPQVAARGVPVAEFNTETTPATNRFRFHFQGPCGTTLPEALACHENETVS
PfHsp90 set2: growth inhibition of yeast expressing Plasmodium Hsp90; inhibition, % at 9.4 µM; S. cerevisiae expressing PfHsp90, BacTiter-Glo ATP, 48 h; yeast lacking PDR1 and PDR3 efflux regulators; 0.32% of 310,000 active;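 active = every replicate shows inhibition above about 80%, whatever the replicate mean, limit read from the data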
NSD2 inh: blocks human histone methyltransferase NSD2. NSD2 peptide methylation, AlphaScreen, 120 min. inhibition, % at 12.5 µM. O96028. 0.54% of 310,000 active; in the data active = inhibition above about 50%
CASP6 VEID inh: caspase-6 (human) enzyme inhibition; P55212; purified caspase-6, Z-VEID-R110 cleavage fluorescence; inhibition, % at 12.5 µM; 0.53% of 350,000 active; AID 686996;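 active = mean inhibition across replicates at least about 35%, with every replicate also reaching that limit, limit read from the data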
Target sequence (P55212 24-179 limits assumed): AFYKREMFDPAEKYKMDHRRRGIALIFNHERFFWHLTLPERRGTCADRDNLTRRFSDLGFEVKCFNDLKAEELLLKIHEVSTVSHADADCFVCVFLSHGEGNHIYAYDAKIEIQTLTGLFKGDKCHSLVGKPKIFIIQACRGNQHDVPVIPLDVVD
Target sequence (P55212 194-293 limits assumed): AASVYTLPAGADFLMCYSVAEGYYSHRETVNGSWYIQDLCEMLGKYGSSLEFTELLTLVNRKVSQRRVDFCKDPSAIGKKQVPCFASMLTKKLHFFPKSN
ARNT TACC3 PPI: disrupts binding between human ARNT and TACC3; Q9Y6A5; AlphaScreen His-ARNT PAS-B/GST-TACC3 binding, luminescence; TACC3 fragment carries E629A point mutation; inhibition, % at 9.99 µM; 0.66% of 390,000 active;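 active = mean inhibition of replicates at least 50% and at least half of replicates each reaching 50%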
Large screens that a line does not name were inactive. In the library only some 2.1% were active in any assay of this set; here they are far more common.

Cc1ccc(NC(=O)c2cc(N3C(=O)C=CC3=O)ccc2N2CCOCC2)cc1Cl	PfHsp90 set2 105
COC(=O)C1(Cc2cc(-c3ccc(OC)cc3OC)no2)CCN(C(=O)OC(C)(C)C)CC1	SIRT5 inh 34 (no result: NSD2 inh)
O=C1Nc2ccccc2C(=O)N2[C@H](c3ccccc3)[C@@H]3C(=O)N(Cc4ccccc4)C(=O)[C@@H]3[C@H]12	SIRT5 inh 16 (no result: NSD2 inh)
O=C(c1ccncc1)N1CC2(C1)[C@@H](c1ccccc1)[C@H](CO)N2C(=O)CC1CC1	none (no result: PfHsp90 set2, NSD2 inh, CASP6 VEID inh, ARNT TACC3 PPI)
CO[C@@H]1CN(C)C(=O)c2ccc(NC(C)=O)cc2OC[C@H](C)N(Cc2nccs2)C[C@H]1C	none (no result: PfHsp90 set2, NSD2 inh)
CSc1nc2ccc(S(=O)(=O)N3CCCCC3)cc2s1	none (no result: SIRT5 inh, PfHsp90 set2, CASP6 VEID inh)
CCC(=O)N1C[C@@H](C)[C@@H](OC)CN(C)C(=O)c2ccc(NC(=O)C3CCOCC3)cc2OC[C@H]1C	none (no result: SIRT5 inh, PfHsp90 set2, NSD2 inh, CASP6 VEID inh)
O=C(Nc1ccc2oc(-c3cccc4ccccc34)nc2c1)c1ncn[nH]1	none (no result: SIRT5 inh, CASP6 VEID inh)
C#CCOCCOCCOCCNc1nc(N2CCN(C(=O)CCCCCCCCCCNC(=O)[C@@H](CCC(=O)O)n3cc(CCCCCN)nn3)CC2)nc(N2CCN(C(=O)CCCCCCCCCCNC(=O)[C@H]([C@@H](C)CC)n3cc(CCCCCN)nn3)CC2)n1	ARNT TACC3 PPI 49 (no result: SIRT5 inh, NSD2 inh, CASP6 VEID inh)
Cc1noc(C)c1S(=O)(=O)Nc1ccc2c(c1)C(=O)N([C@H](C)CO)C[C@H](C)[C@@H](CN(C)Cc1ccc(C(F)(F)F)cc1)OCCCC[C@@H](C)O2	none (no result: PfHsp90 set2, NSD2 inh)
CC(C)c1ccc(/C=N/Nc2cc(N3CCOCC3)nc(N3CCOCC3)n2)cc1	none (no result: SIRT5 inh, CASP6 VEID inh)
CO[C@H]1CN(C)C(=O)c2cc(NC(=O)C3CC3)ccc2OC[C@H](C)N(C(=O)c2ccccc2)C[C@H]1C	CASP6 VEID inh 70 (no result: PfHsp90 set2, NSD2 inh)
CO[C@H]1CN(C)C(=O)c2ccc(NC(C)=O)cc2OC[C@H](C)N(Cc2nccs2)C[C@@H]1C	SIRT5 inh 18.4 (no result: PfHsp90 set2, NSD2 inh, ARNT TACC3 PPI)
CC1=C(/C=C/C(C)=C/C=C/C(C)=C/CO)C(C)(C)CCC1	SIRT5 inh 25.5 (no result: NSD2 inh)
CCN(CC)C(=O)COc1ccc(/C(C)=N/NC(=O)c2ccccc2O)cc1	CASP6 VEID inh 38
COc1cccc(/C=N/NC(=O)C(C)n2nc(C)c([N+](=O)[O-])c2C)c1O (centres undefined)	ARNT TACC3 PPI 88
O=C1C2C(C(=O)N1/N=C/c1cc([N+](=O)[O-])c(O)cc1O)C1C=CC2C12CC2 (centres undefined)	CASP6 VEID inh 76 (no result: ARNT TACC3 PPI)
COc1cc(CNCC(C)C)c(Br)cc1OCC(=O)NCc1ccccc1	none (no result: SIRT5 inh, PfHsp90 set2, CASP6 VEID inh)
O=C1N/C(=C/c2cccn2-c2ccc(F)cc2)C(=O)N1Cc1ccccc1	none (no result: SIRT5 inh, CASP6 VEID inh)
Nc1[nH]c(N=NC(=O)c2ccccc2)c2ccccc12	none
O=C(O)c1cccc(-n2cccc2/C=C2\NC(=O)N(Cc3ccc(F)cc3)C2=O)c1	SIRT5 inh 16, CASP6 VEID inh 72
CCN(CC)C(=O)[C@H]1C[C@H](CC(=O)NC(C)(C)C)C(=O)N2CCc3c([nH]c4cc(-c5ccco5)ccc34)[C@]12C	none (no result: NSD2 inh)
C[C@H](CO)N1C[C@H](C)[C@H](CN(C)S(=O)(=O)c2ccc(Cl)cc2)OCCCC[C@H](C)Oc2ccc(NC(=O)Nc3ccc4c(c3)OCO4)cc2C1=O	SIRT5 inh 21 (no result: PfHsp90 set2, NSD2 inh)
O=C(O)c1ccc(-n2cccc2/C=C2/NC(=O)N(c3cccc(Cl)c3)C2=O)cc1	CASP6 VEID inh 81 (no result: NSD2 inh)
O=C(NCC1CC1)[C@H]1[C@H](CO)[C@H]2Cn3c(ccc(-c4ccccc4)c3=O)[C@@H]1N2C(=O)C1CC1	none (no result: PfHsp90 set2, NSD2 inh)
CCCc1nc(NCCCOCC)c2nnn(Cc3ccccc3)c2n1	SIRT5 inh 16.9
Cc1ccc(C)c(S(=O)(=O)Nc2ccc3oc(C)c(C(=O)O)c3c2)c1	CASP6 VEID inh 69 (no result: ARNT TACC3 PPI)
O=C(C1CCC1)N1CC(=O)N2[C@H](CO)[C@@H](c3ccc(C#Cc4cccc(F)c4)cc3)[C@@H]2C1	none (no result: PfHsp90 set2, NSD2 inh, ARNT TACC3 PPI)
COc1ccc2cc(C(=O)C3CCCN(C(=O)c4csnn4)C3)ccc2c1 (centres undefined)	none
Cc1ccc(S(=O)(=O)N(C)C[C@@H]2Oc3c(NC(=O)Nc4ccc5c(c4)OCO5)cccc3C(=O)N([C@@H](C)CO)C[C@H]2C)cc1	none (no result: PfHsp90 set2, NSD2 inh)
Cc1ccc(NC(=O)c2cc(S(=O)(=O)NCC3CCCO3)ccc2F)cc1 (centres undefined)	CASP6 VEID inh 42.5 (no result: SIRT5 inh, PfHsp90 set2, ARNT TACC3 PPI)
O=C(Nc1ccccc1)c1cccc(Cn2cc(C(F)(F)F)ccc2=O)c1	SIRT5 inh 24
O=c1c2ccccc2[nH]c2ccc(O)cc12	CASP6 VEID inh 38.0
CO[C@H](CN(C)Cc1nccs1)[C@@H](C)CN([C@@H](C)CO)S(=O)(=O)c1ccc(C)cc1	SIRT5 inh 19 (no result: PfHsp90 set2, NSD2 inh)
COc1ccc(S(=O)(=O)N(C)C[C@H]2OCCCC[C@@H](C)Oc3ccc(NC(=O)Nc4ccc(F)cc4)cc3C(=O)N([C@H](C)CO)C[C@H]2C)cc1	SIRT5 inh 16 (no result: PfHsp90 set2, NSD2 inh)
Cc1cc(/C=N/Nc2ccc([N+](=O)[O-])cn2)c(C)n1-c1ccccc1	none (no result: SIRT5 inh, CASP6 VEID inh)
CC(C)(C)c1ccc(C(=O)O/N=C(\N)Cc2cccs2)cc1	SIRT5 inh 34.5 (no result: PfHsp90 set2, ARNT TACC3 PPI)
O=C(NCCc1ccccn1)c1ccc(OC(F)F)cc1	none
Oc1ccc(/C=C/c2ccc3cccc(O)c3n2)cc1Br	PfHsp90 set2 107.6
CCCN(C)C[C@H]1OCCCC[C@H](C)Oc2ccc(NC(=O)CCC(F)(F)F)cc2C(=O)N([C@H](C)CO)C[C@H]1C	none (no result: PfHsp90 set2, NSD2 inh)
COCC(=O)N1[C@@H]2CN(C(=O)Nc3ccccc3F)c3ccccc3[C@@H]2[C@@H]1CO	CASP6 VEID inh 36 (no result: PfHsp90 set2, NSD2 inh)
COc1ccc(S(=O)(=O)Nc2ccc3c(c2)C(=O)N([C@@H](C)CO)C[C@@H](C)[C@@H](CN(C)Cc2ccc4c(c2)OCO4)OCCCC[C@H](C)O3)cc1	none (no result: PfHsp90 set2, NSD2 inh)
COc1ccccc1C#Cc1cnc2c(c1)C(=O)N([C@@H](C)CO)C[C@@H](C)[C@@H](CN(C)C)O2	none (no result: PfHsp90 set2, NSD2 inh)
C/C=C/c1ccccc1[C@@H]1[C@@H](C#N)N(C(=O)CN2CCOCC2)[C@@H]1CO	none (no result: PfHsp90 set2, NSD2 inh, ARNT TACC3 PPI)
O=c1[nH]cnc(CN2CCCCC2)c1O	none (no result: SIRT5 inh)
O=C(O)c1ccccc1NS(=O)(=O)c1ccc(NN=Cc2cccc(Cl)c2)c([N+](=O)[O-])c1	CASP6 VEID inh 62.4
CCN(CC)c1nc(N)c2c(N)nc(OC)cc2c1C#N	CASP6 VEID inh 51 (no result: SIRT5 inh, NSD2 inh)
COCC(=O)N1CC(=O)N2[C@H](C1)[C@H](c1ccc(Br)cc1)[C@@H]2CO	none (no result: PfHsp90 set2, NSD2 inh, ARNT TACC3 PPI)
